Records with an inconclusive call do not appear. Calls of active or inactive are those of the source. The call rests on the fitted dose curve; in most records, active means well fitted cell-killing curve with a large enough effect; inconclusive means small, poorly fitted or top-dose-only effect; inactive means flat fitted curve, though single readings scatter.
Assay: Cell Viability - LYMP2-026 (AID 989);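 further: cells exposed to compound for 24 h at 37 °C; nearly all actives have a fitted effect of over 50% in size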
Conditions: LYMP2-026 lymphoblastoid cell viability, qHTS; series mostly up to 92.2 µM; activity change, negative = cytotoxic: at the top concentration
From the text: NIH Chemical Genomics Center [NCGC]
NIH Molecular Libraries Screening Centers Network [MLSCN]
National Institutes of Environmental Health Sciences [NIEHS]
National Toxicology Program [NTP]
We have developed a 1536-well cell-based assay for quantitative high throughput screening (qHTS) against a number of cell lines to determine in vitro cytotoxicity of small molecules. This particular assay uses a human lymphoblastoid cell line (LYMP2-026) purchased from Coriell Institute for Medical Research.
NCGC Assay Protocol Summary:
The CellTiter-Glo luminescent cell viability assay (Promega) is a homogeneous method to measure the number of viable cells in culture. The end point readout of this assay is based on quantitation of intracellular ATP, an indicator of metabolic activity, using the luciferase reaction. Luciferase catalyzes the oxidation of beetle Luciferin to oxyluciferin and light in the presence of ATP. The luminescent signal is proportional to amount of ATP present.
Using the CellTiter-Glo luminescent cell viability assay, the amount of cellular ATP was measured in the lymphoblastoid cell line with complete culture medium following compound treatment for 24 hours. The assay was performed in opaque white Kalypsys 1536-well plates. In the screen, tetraoctylammonium bromide was used as positive control. Library compounds were measured for their ability to cause acute toxicity in the cell line, as reflected by a decrease in intracellular ATP levels, in a concentration-dependent manner. […] AC50 values were determined from concentration-response data modeled with the standard Hill equation.
qHTS protocol for CellTiter Glo lymphoblastoid cellular assay
[Step] [Parameter] [Value] [Description]
1. Reagent; 5 uL; 2500 lymphoblastoid cells/well
2. Time; 5 hr; 37 C incubation
4. Controls; 23 nL; Tetraoctylammonium bromide 6.4pM to 92 uM
5. Time; 24 hr; 37 C incubation
6. Reagent; 5 uL; CellTiter Glo reagent
7. Time; 30 min; Room Temperature
8. Detection; Luminescence; Viewlux plate reader
Keywords: cell viability, cytotoxicity, lymphoblastoid cell line, luminescence, NTPHTS, NTPHTS_NCGC, NIEHS, DSSTox, MLSMR, MLSCN, NIH Roadmap, qHTS, NCGC
On the % scale 0 is the no-effect control and ±100 the full control effect; potency means the concentration at half of the fitted maximal effect.

SMILES	activity change, negative = cytotoxic	Potency
O=[N+]([O-])c1cc(Cl)c(Cl)cc1Cl	-3.17% (inactive)	–
CN(C)C(=O)Nc1ccc(Cl)cc1	-1.45% (inactive)	–
Nc1ccc([N+](=O)[O-])cc1N	-9.69% (inactive)	–
CCOS(C)(=O)=O	6.03% (inactive)	–
Clc1cc(Cl)c(Cl)c(Cl)c1	-1.69% (inactive)	–
O=C(Cl)c1ccccc1F	-1.97% (inactive)	–
ClCC(Br)CBr (stereo not given)	7.68% (inactive)	–
CCCCCC[N+](=O)[O-]	2.99% (inactive)	–
ClCC(Cl)Cl	2.35% (inactive)	–
CCCCC(CC)COC(=O)c1ccc(C(=O)OCC(CC)CCCC)c(C(=O)OCC(CC)CCCC)c1 (stereo not given)	-8.08% (inactive)	–
CCOP(=O)(OCC)OCC	-2.79% (inactive)	–
CN(C)c1ccc(N(C)C)cc1	-23.1% (inactive)	–
Nc1ccc([N+](=O)[O-])cc1[N+](=O)[O-]	-11.2% (inactive)	–
CCCCCCCCCCCCCl	-4.37% (inactive)	–
CCCCOC(C)=O	0.18% (inactive)	–
O=[N+]([O-])c1cc(Cl)c(Cl)c(Cl)c1	-11.5% (inactive)	–
CN1CSC(=S)N(C)C1	–	39.8 µM (active)
O=[N+]([O-])c1c(Cl)c(Cl)c(Cl)c(Cl)c1Cl	0.169% (inactive)	–
CCN(N=O)C(N)=O	-5.65% (inactive)	–
Nc1c(Cl)cc([N+](=O)[O-])cc1Cl	8.95% (inactive)	–

SMILES	activity change, negative = cytotoxic	Potency
[N-]=[N+]=[N-]	0.617% (inactive)	–
O=[N+]([O-])c1cccc(O)c1	-5.16% (inactive)	–
ClCCCCl	2.61% (inactive)	–
BrCC(Br)C1CCC(Br)C(Br)C1 (stereo not given)	7.98% (inactive)	–
CCCC[N+](=O)[O-]	-22.9% (inactive)	–
OCCCCO	0.774% (inactive)	–
O=[N+]([O-])c1cccc2c([N+](=O)[O-])cccc12	2.54% (inactive)	–
CC(=O)NNc1ccccc1	3.5% (inactive)	–
Cc1ccccc1[N+](=O)[O-]	-0.315% (inactive)	–
CCOC(=O)CBr	-4.03% (inactive)	–
Oc1cccc(Cl)c1	-12.6% (inactive)	–
Nc1ccc(-c2ccccc2)cc1	-9.99% (inactive)	–
Nc1ccc(Cc2ccc(N)c(Cl)c2)cc1Cl	2.44% (inactive)	–
CCCCNC(=O)n1c(NC(=O)OC)nc2ccccc21	-11.5% (inactive)	–
CC(C)(C)OOC(=O)c1ccccc1	-4.48% (inactive)	–
CC(C)(COCC1CO1)COCC1CO1 (stereo not given)	-9.69% (inactive)	–
CCBr	-8.2% (inactive)	–
CCC#N	0.127% (inactive)	–
C=CC=O	-11.3% (inactive)	–
O=C(O)CCl	-8.75% (inactive)	–

Reference: PubChem BioAssay (NCATS)
